Rows were chosen to be rich in hits. Some 3.9% of all compounds tested hit in one or more screens of this group.
CCHF vOTU inh = blocks the CCHF virus ovarian tumor domain protease; CCHFV vOTU protease, Pep-AMC fluorescence; inhibition, % at 11.5 µM; 370,000 tested, 0.55% active; AID 651958; in the data active = inhibition above about 30%
Bead autofluor = compound fluorescence in toxin protease inhibitor counterscreen; fluorescence intensity (concentration not given with the values); AID 624483; 360,000 tested, 3.1% active; compound autofluorescence counterscreen, microsphere flow cytometry; stronger effect = higher value; in the data active = fluorescence intensity above about 16000; inconclusive = no clear call, values can overlap the other calls
BoNT A protease = BoNT A light chain protease inhibition. multiplex microsphere protease substrate cleavage, flow cytometry. inhibition, % at 10 µM. 360,000 tested, 0.17% active
BoNT-F LC inh = inhibitors of Botulinum neurotoxin F light chain protease | Multiplex microsphere protease cleavage assay, flow cytometry | inhibition, % at 10 µM | 360,000 tested, 0.22% active | AID 588497; in the data active = inhibition above about 35%, passing the limit was not always enough; inconclusive = no clear call, values can overlap the other calls
Anthrax LF prot = blocks Bacillus anthracis lethal factor protease; P15917; multiplex microsphere protease cleavage assay, LF; inhibition, % at 10 µM; 360,000 tested, 0.12% active
3CLpro inhibitor = SARS-CoV 3CLpro protease inhibition; recombinant SARS-CoV 3CLpro, quenched FRET peptide cleavage; inhibition, % at 6 µM; 290,000 tested, 0.14% active; AID 1706; in the data active = inhibition above about 12%
Of the large screens only hits and unclear results are named; the others gave an inactive call. Rule as the data show it, unless noted: active = inhibition above about 30%; inconclusive = no clear call, values can overlap the other calls; inactive = below that.

COc1ccc(/C=C/C(Cc2cccc(C(C)=O)c2)c2ccc(C)cc2)cc1 (stereo unspecified)	none (no result: Bead autofluor, BoNT A protease, BoNT-F LC inh, Anthrax LF prot, 3CLpro inhibitor)
CCOc1cccc2cc(C(=O)N3CCN(C/C=C/c4ccccc4)CC3)c(=O)oc12	Bead autofluor 16172, BoNT A protease inconclusive
O=C(O)c1ccccc1OCCOCCOc1ccccc1C(=O)O	Bead autofluor 23112
COc1ccc(S(=O)(=O)N2CCC(C(=O)NCC3CC3)CC2)cc1	none
CCOC(=O)CC[C@H]1CC[C@]2(CCCN(Cc3ccccc3)C2)O1	none (no result: Bead autofluor, BoNT A protease, BoNT-F LC inh, Anthrax LF prot, 3CLpro inhibitor)
Cc1ccc2c(c1)C1CS(=O)(=O)N(CCc3ccccc3)C(=O)N1C2 (stereo unspecified)	none (no result: Bead autofluor, BoNT A protease, BoNT-F LC inh, Anthrax LF prot, 3CLpro inhibitor)
CCOC(=O)N1CCN(C(=O)C[C@H]2C[C@@]3(C(=O)OC)C(=C[C@H](C4CCCC4)O[C@@H]3C)N(CCC3=CCCCC3)C2=O)CC1	none (no result: Bead autofluor, BoNT A protease, BoNT-F LC inh, Anthrax LF prot, 3CLpro inhibitor)
CCc1ccc(C(=O)OCC(=O)N(CCOC)c2c(N)n(Cc3ccccc3)c(=O)[nH]c2=O)cc1	BoNT-F LC inh 47 (no result: 3CLpro inhibitor)
CCOC(=O)N1CCN(Cc2ccccc2F)CC1	Bead autofluor 20462
Nc1nnc(SCC(=O)Nc2nccs2)s1	none
CC(NC(=O)CSc1nnc(COc2ccccc2)o1)c1ccccc1 (stereo unspecified)	none
CCCCOC(=O)C1=C(C)Nc2ncnn2C1c1cccc(OC)c1 (stereo unspecified)	Bead autofluor 23328
CCOC(=O)c1csc(NC(=O)C2CCCN(S(=O)(=O)c3ccc([N+](=O)[O-])cc3)C2)n1 (stereo unspecified)	none (no result: Bead autofluor, BoNT A protease, BoNT-F LC inh, Anthrax LF prot, 3CLpro inhibitor)
CC(=O)c1sc2nc(C)cc(C)c2c1N	Bead autofluor 21807
Cc1c(O[C@@H]2O[C@H](CO)[C@@H](O)[C@H](O)[C@H]2O)ccc2c1oc(=O)c1ccccc12	BoNT-F LC inh 35.1
O=C(O)c1ccc(COc2ccccc2Cl)cc1	none
CC(C)(C)c1ccc(-c2nnc3sc(COc4ccccc4)nn23)cc1	none (no result: Bead autofluor, BoNT A protease, BoNT-F LC inh, Anthrax LF prot, 3CLpro inhibitor)
Cc1cc(C)cc(C(=O)OCCCN(C)C2CN(Cc3cn(Cc4ccc([N+](=O)[O-])cc4)nn3)S(=O)(=O)C2)c1 (stereo unspecified)	none (no result: Bead autofluor, BoNT A protease, BoNT-F LC inh, Anthrax LF prot, 3CLpro inhibitor)
C/C(=C/C(=O)NCc1ccccc1)C(=O)O	Bead autofluor 22169
CC1C(C#N)=C(N)OC2=C1C(=O)CC(C)(C)C2 (stereo unspecified)	none
COC(=O)CSc1nc2c(c(-c3ccco3)c1C#N)CCCC2	none (no result: CCHF vOTU inh)
O=S(=O)(c1cccc2cccnc12)N1CCC(c2cn3ccccc3n2)CC1	none (no result: Bead autofluor, BoNT A protease, BoNT-F LC inh, Anthrax LF prot, 3CLpro inhibitor)
CCOC(=O)c1c(-c2ccc(C)o2)csc1NC(=O)COC(=O)c1cccs1	none
C[C@H]1COc2cc(N3CCSCC3)ccc2S(=O)(=O)N1C	none (no result: Bead autofluor, BoNT A protease, BoNT-F LC inh, Anthrax LF prot, 3CLpro inhibitor)
CC1=C(C)[N+](=O)C2CCCCC2N1[O-] (stereo unspecified)	Bead autofluor 17133, BoNT A protease inconclusive
CCn1ncc(/C=C/C(=O)Nc2c(C)nn(CC)c2C)c1C	Bead autofluor 20272
O/C(=C\c1nc2ccccc2nc1/C=C(\O)c1ccccc1)c1ccccc1	BoNT A protease 66.8, Anthrax LF prot 30.5 (no result: CCHF vOTU inh)
C[C@@H]1/C=C/CC(=O)N[C@H](c2cccc(Br)c2)[C@H](C)/C=C/CC(=O)N[C@@H]1c1cccc(Br)c1	none (no result: Bead autofluor, BoNT A protease, BoNT-F LC inh, Anthrax LF prot, 3CLpro inhibitor)
CCOC(=O)CSc1nc2c(c(-c3ccc(C)o3)c1C#N)CCCC2	Bead autofluor 23315
COc1ccc(N2C(=O)CC(n3cnc4ccccc43)C2=O)cc1 (stereo unspecified)	Bead autofluor 22109, BoNT A protease inconclusive
CC1CC2(O)c3no[n+]([O-])c3CCC2N1O (stereo unspecified)	Bead autofluor 22460
CS(=O)(=O)N1N=C(c2ccc(Br)cc2)CC1c1ccc2c(c1)OCO2 (stereo unspecified)	Bead autofluor 25156 (no result: CCHF vOTU inh)
COc1ccccc1-c1c(C)oc2c(CN3CCN(C)CC3)c(O)ccc2c1=O	Bead autofluor 21100, BoNT A protease inconclusive
CCc1nc(N2CCCCC2C(=O)O)c2oc3ccccc3c2n1 (stereo unspecified)	none
CCOC(=O)c1cnc(-n2nc(C)cc2C)nc1N(CC)CC	Bead autofluor 18780, BoNT A protease inconclusive
CCOc1ccc(CCNC(=O)c2cc3sccc3n2CC)cc1OC	none (no result: Bead autofluor, BoNT A protease, BoNT-F LC inh, Anthrax LF prot, 3CLpro inhibitor)
COC(=O)c1cc(-c2cc(F)cc(OC)c2)c(=O)n2c1CCC2	none (no result: Bead autofluor, BoNT A protease, BoNT-F LC inh, Anthrax LF prot, 3CLpro inhibitor)
O=S(=O)(c1ccc(NC(=S)N/N=C/c2c3ccccc3cc3ccccc23)cc1)N1CCOCC1	BoNT A protease 32.6
CN1C/C(=C/c2ccccc2)N2C(=O)C[C@@H](c3ccccc3)N=C12	none (no result: Bead autofluor, BoNT A protease, BoNT-F LC inh, Anthrax LF prot, 3CLpro inhibitor)
COCCCNC(=O)c1ccc2c(c1)NC(=O)C(C)(C)O2	none (no result: Bead autofluor, BoNT A protease, BoNT-F LC inh, Anthrax LF prot, 3CLpro inhibitor)
Cc1onc(-c2ccccc2)c1C(=O)N1CCN(C/C=C/c2ccccc2)CC1	none
O=C1CSC(=S)N1/N=C/C=C/c1ccccc1	BoNT A protease 42.8
Fc1ccc(CSc2nnc(-c3cnccn3)n2Cc2ccco2)cc1	Bead autofluor 24676

High-throughput results as filed in PubChem BioAssay.
